Data from the supplement of paper PMC6555819.

What was measured:
Assay in all cases: PBM binding z-score (relative to random genomic background probes); higher = stronger binding; sequences stand for … in GC…GCGATTGACAGCGTAGAATGAAGG
[1] = test system: PPARg:RXRa DBDmut IVT, anti-RXR (DBD mutation: RXRa K156A/R161A, NR concentration 270 nM, RXRa partner concentration 90 nM)
In short: (§1)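 Custom Agilent 4×180K protein-binding microarrays carried double-stranded probes. Their 34-nt variable regions held direct-repeat seeds, single-nucleotide variants, half-site ablations and random human genomic background sequences. Arrays were incubated 1 h with ligand-free nuclear receptor dimers in PBS pH 7.4, 2% milk, 0.02% Triton X-100, 1 mM DTT, 0.2 mg/mL BSA and 0.4 mg/ml salmon testes DNA. Antibodies against each partner (one per run) detected binding, and scanned fluorescence was regression-normalized. Binding z-scores use random background probes as reference.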

[2] = test system: PPARg:RXRa IVT, anti-PPARg (NR concentration 270 nM, RXRa partner concentration 90 nM)
In short: as §1

[3] = test system: PPARg homodimer (NR concentration 180 nM)
In short: as §1

[4] = test system: PXR:RXRa (NR concentration 270 nM, RXRa partner concentration 90 nM)
In short: as §1

[5] = test system: PXR homodimer (NR concentration 270 nM)
In short: as §1

[6] = test system: RARa:RXR (NR concentration 270 nM, RXRa partner concentration 90 nM)
In short: as §1

[7] = test system: RARa homodimer (NR concentration 270 nM)
In short: as §1

[8] = test system: RARb:RXRa (NR concentration 270 nM, RXRa partner concentration 90 nM)
In short: as §1

[9] = test system: RARb homodimer (NR concentration 270 nM)
In short: as §1

[10] = test system: RARg:RXRa (NR concentration 270 nM, RXRa partner concentration 90 nM)
In short: as §1

[11] = test system: RARg homodimer (NR concentration 270 nM)
In short: as §1

[12] = test system: RXRa DBDmut IVT, anti-RXR (DBD mutation: RXRa K156A/R161A, NR concentration 90 nM)
In short: as §1

[13] = test system: RXRa homodimer (NR concentration 180 nM)
In short: as §1

[14] = test system: THRa:RXRa (NR concentration 90 nM, RXRa partner concentration 90 nM)
In short: as §1

[15] = test system: THRa homodimer (NR concentration 90 nM)
In short: as §1

[16] = test system: VDR homodimer (NR concentration 270 nM)
In short: as §1

Sequence	PBM binding z-score [1]	PBM binding z-score [2]	PBM binding z-score [3]	PBM binding z-score [4]	PBM binding z-score [5]	PBM binding z-score [6]	PBM binding z-score [7]	PBM binding z-score [8]	PBM binding z-score [9]	PBM binding z-score [10]	PBM binding z-score [11]	PBM binding z-score [12]	PBM binding z-score [13]	PBM binding z-score [14]	PBM binding z-score [15]	PBM binding z-score [16]
TGGAGTAGGTTACGGGGGCATTCAGGGATGAAGA	6.12	7.33	3.02	3.97	3.87	3.46	1.99	3.1	2.94	3.75	3.39	2.16	2.83	4.11	2.48	3.94
CTATGTAGGTTAAGGGGGTCTTTCAGTTTGAAAG	7.13	7.07	2.14	2.15	1.64	1.84	0.701	1.89	1.69	1.56	1.25	0.662	1.48	1.94	0.841	1.31
TCGAGAAGGTTACGGGGGCATTCAGGGATGAAGA	3.48	4.73	1.82	3.71	1.24	3.78	0.65	3.65	3.05	4.33	3.04	2.36	4.23	4.21	1.42	3.33
CCGAGTAGGTTAGGAGGGGGCATTCAGTGCGAAT	3.01	4.36	2.59	4.53	6.27	2.88	0.952	2.06	2.05	2.89	2.76	1.76	1.87	3.46	1.44	4.12
TCGAGGAGGTTACGGGGGCATTCAGGGATGAAGA	3.43	5.82	2.53	4.07	2.7	4.4	0.971	3.42	2.61	4.51	3.37	2.51	4.12	4.31	1.88	3.86
CCGAGTAGGTTACGAGGGGGCATTCAATGCGAAT	4.67	4.57	2.11	4.33	0.729	3.11	0.217	2.14	1.91	3.12	2.47	1.05	2.2	3.78	0.33	2.09
CTATGTAGGTTAAGGGGGTCATTGAGTTTGAAAG	7.65	7.94	3.37	6.54	12.9	6.15	1.4	3.78	4.02	5.46	4.18	2.81	5.76	4.01	2.02	7.05
CCGAGTAGGGTACGAGGGGGCATTCAGTGCGAAT	2.87	3.56	0.861	3.15	3.37	1.71	-0.0964	1.36	1.62	1.87	1.59	1.73	1.03	2.64	0.475	4.03
CTATGAAGGTTAAGGGGGTCATTCAGTTTGAAAG	3.68	5.15	4.25	6.22	13.8	6.01	2.51	4.05	4.39	5.59	4.32	2.92	6.52	3.97	2.22	6.88
CTCTGTAGGTTAAGGGGGTCATTCAGTTTGAAAG	5.92	6.03	3.78	6.17	12	6.17	1.78	3.6	3.87	5.32	4.07	2.52	5.91	3.86	2.34	5.47
CCGAGTAGGTTACGAGGGGGCATGCAGTGCGAAT	4.44	4.36	2.26	4.24	2.63	2.98	0.865	2.26	2.07	3.17	2.67	1.12	2.12	3.73	0.433	2.6
TCGAGTAGGTTACGGTGGCATTCAGGGATGAAGA	3.28	3.56	0.177	-0.0566	-0.975	0.611	-0.958	0.864	0.0468	0.487	0.23	-0.239	0.829	0.835	-0.365	-0.35
CCGAGTAGGTTACGAGGGGGCATTCTGTGCGAAT	4.91	4.3	2.19	4.42	1.05	3.12	0.262	2.01	2.05	3.13	2.43	1.11	1.68	3.55	0.547	2.56
TCGAGTAGGTAACGGGGGCATTCAGGGATGAAGA	4.46	5.38	1.54	2.44	1.58	2.48	0.232	1.74	1.54	2.02	1.09	1.75	1.74	3.76	1.33	2.49
TCGAGTAGGTTACGGGGGAATTCAGGGATGAAGA	4.46	4.91	1.34	1.33	0.36	1.17	-0.238	1.62	1.1	1.42	1.05	0.995	1.37	1.93	0.716	0.477
TCGAGTAGGTTACGAGGGCATTCAGGGATGAAGA	3.87	4.89	0.36	1.43	0.25	1.69	-0.742	1.63	1.43	1.55	1.13	0.248	1.58	3.1	0.0603	1.27
TCGAGTAGGTTACGGGGGCAATCAGGGATGAAGA	4.86	6.27	1.35	2.64	0.755	2.99	-0.0158	2.43	2.12	3.25	2.36	1.52	2.73	3.4	0.675	2.03

Sequence	PBM binding z-score [1]	PBM binding z-score [2]	PBM binding z-score [3]	PBM binding z-score [4]	PBM binding z-score [5]	PBM binding z-score [6]	PBM binding z-score [7]	PBM binding z-score [8]	PBM binding z-score [9]	PBM binding z-score [10]	PBM binding z-score [11]	PBM binding z-score [12]	PBM binding z-score [13]	PBM binding z-score [14]	PBM binding z-score [15]	PBM binding z-score [16]
CTATGTAGTTTAAGGGGGTCATTCAGTTTGAAAG	3.79	4.99	4.75	5.93	13.2	5.64	2.73	3.68	3.89	4.53	3.58	3.27	5.05	3.79	2.91	7.03
TCGAGTAGGTTAAGGGGGCATTCAGGGATGAAGA	4.21	4.69	2.85	2.67	1.9	2.87	1.41	2.47	2.37	3.17	2.01	1.92	2.62	3.58	1.48	3.24
TCGAGTAGGTTACGGGGGCATTCGGGGATGAAGA	5.16	5.85	3.02	3.55	2	3.36	0.243	2.54	2.34	3.52	2.38	1.85	2.92	4.01	1.63	3.83
TCGAGTAGATTACGGGGGCATTCAGGGATGAAGA	2.06	2.81	0.745	2.52	1.38	2.08	0.218	1.37	1.26	1.41	0.834	1.65	1.35	3.66	0.874	3.02
CCGGGTAGGTTACGAGGGGGCATTCAGTGCGAAT	1.95	4.17	1.56	5	4.47	3.19	0.857	2.21	2.2	3.26	2.22	0.966	2.35	3.94	0.875	2.55
CTATGTAGGTTATGGGGGTCATTCAGTTTGAAAG	7.32	7.49	4.13	6.22	12.9	6.28	1.72	3.67	4.1	5.57	4.08	2.33	6.38	3.9	2.67	6.69
CTATGTAGGTTAAGGGGGTCATTCAATTTGAAAG	7.02	7.79	5.83	5.67	3.88	5.82	1.49	3.55	3.69	4.93	3.88	2.02	5.5	3.97	1.83	5.01
TCGAGTAGGTTACGGGTGCATTCAGGGATGAAGA	2.9	3.34	0.289	1.62	0.692	1.33	-0.909	0.994	0.631	0.869	0.463	0.951	1.29	2.22	-0.191	2.69
TCGAGTAGGTTACGGGGGCACTCAGGGATGAAGA	4.71	6.2	2.56	2.71	0.594	3.05	-0.263	2.65	2.3	3.39	2.3	1.2	2.84	3.4	1.09	1.68
TCGAGCAGGTTACGGGGGCATTCAGGGATGAAGA	2.41	4.12	1.23	3.03	0.942	3.16	0.368	2.53	2.18	3.37	2.29	1.34	2.92	3.65	0.993	2.9
CCAAGTAGGTTACGAGGGGGCATTCAGTGCGAAT	6.86	6.44	2.19	5.04	6.14	3.18	1.41	2.52	2.46	3.53	3.14	1.89	2.52	3.6	0.736	3.82
CTATGGAGGTTAAGGGGGTCATTCAGTTTGAAAG	4.65	6.42	4.29	6.58	12.7	6.29	2.33	4.01	4.08	5.71	4.46	3.59	6.48	4.04	2.95	6.81
CTAAGTAGGTTAAGGGGGTCATTCAGTTTGAAAG	7.83	7.65	3.59	5.74	11.4	5.63	1.86	3.43	3.97	4.97	4.03	2.69	5.62	3.64	2.28	6.08
CCGAGTAGGTTAAGAGGGGGCATTCAGTGCGAAT	4.47	4.75	2.41	4.95	6.8	2.7	1.37	2.28	2.25	2.76	2.49	2.04	1.76	3.73	0.843	4.02
CCGAGTAGGTTACGAGGGGGCAATCAGTGCGAAT	4.92	4.42	2.06	4.26	2.9	2.87	0.639	2.16	2.19	3.42	2.54	1.02	2.13	3.65	0.431	2.8
CTACGTAGGTTAAGGGGGTCATTCAGTTTGAAAG	2.95	4.54	2.77	5.94	11.4	6.06	0.985	3.63	3.61	5.6	4.1	1.87	6.27	3.9	1.23	6.07
TCGAGTAGGTTACGGGGGGATTCAGGGATGAAGA	4.94	5.45	3.89	3.86	2.74	3.13	2.04	2.8	1.73	2.76	2.33	2.47	2.04	3.42	1.85	2.02
